# Laboratory results published in ChEMBL document CHEMBL4513146, “CO-ADD screening of Karazin Kharkiv National University (Ukraine) compounds”.
# Potency and affinity values are given separately.
# System: Klebsiella pneumoniae
# Conditions: Concentration 32 ug.mL-1;; ASSAY_TEST Inhibition of Bacterial Growth; detection method Absorption (OD600); MEDIA CAMHB; plate type 384well; NBS; CORNING #3640; time 18 hr
row,Compound,Inhibition [%]
1,CCc1nnc2c(SCC(=O)Nc3ccc(C(=O)OC)cc3)nc3ccccc3n12,5.41
2,O=C(Cn1nc2c(Oc3ccccc3)nccn2c1=O)Nc1ccc2c(c1)OCCO2,6.43
3,Cc1ccc(NC(=O)Cn2nc3c(SCc4ccc(Cl)cc4)nccn3c2=O)cc1F,7.4
4,CCc1ccc(NC(=O)Cn2nc3c4cc(-c5ccc(Cl)cc5)nn4ccn3c2=O)cc1,19.83
5,COC(=O)c1sccc1NC(=O)CSc1nc2ccccc2n2c(C)nnc12,6.24
6,O=C(NCc1ccccc1)c1ccc2nn(CC(=O)N3CCN(c4ccccc4F)CC3)c(=O)n2c1,7.35
7,COc1cc(NC(=O)Cn2nc3ccc(SC(C)C)nn3c2=O)cc(OC)c1,4.22
8,O=C(CSc1nnc2c3cc(-c4ccccc4)nn3ccn12)Nc1cccc(Br)c1,14.04
9,CCOC(=O)C1CCN(c2nc3ccccc3n3c(=O)n(CC(=O)Nc4ccccc4F)nc23)CC1,4.78
10,CCOC(=O)c1ccc(NC(=O)Cn2nc3c4cc(-c5ccc(C)c(C)c5)nn4ccn3c2=O)cc1,1.25
11,CCc1nnc2c(SCC(=O)Nc3ccc(OC)c(Cl)c3)nc3ccccc3n12,11.84
12,COc1ccc(-c2cc3c4nn(CC(=O)Nc5ccc(F)cc5)c(=O)n4ccn3n2)cc1,1.02
13,Cc1ccc(-c2ccc3nn(Cc4cc(F)cc(F)c4)c(=O)n3n2)cc1C,3.15
14,CCc1ccc(N(Cc2ccc(OC)cc2)S(=O)(=O)c2cccn3c(C)nnc23)cc1,6.54
